The record followed here is PubChem BioAssay AID1851 (National Center for Advancing Translational Sciences (NCATS), 2009).

Several values for one entry are separate records, joined by “and”; a condition that tells them apart may be missing. Identical values can stand only once. The campaign covered roughly 16,000 compounds. About 2,600 (16%) were called active. Roughly 20% stayed inconclusive and do not appear here. Not all results are given here. Unmarked numbers belong to inactive results. The call rests on the fitted dose curve; in most records, active means well fitted curve in the direction sought with a large enough effect; inconclusive means small, poorly fitted or top-dose-only effect, or effect the other way; inactive means no such curve, though single readings can be large or run the other way.
On the % scale 0 is the no-effect control and ±100 the full control effect.

The target in the test is Cytochrome P450 2D6 (Homo sapiens) (UniProt P10635). Kind of test: Cytochrome panel assay with activity outcomes. The following applies: recombinant CYP, pro-luciferin dealkylation, luminescence, p450-cyp2d6; series mostly up to 57.1 µM.
Cytochrome P450 2D6 (Homo sapiens), sequence (P10635 whole entry, looked up): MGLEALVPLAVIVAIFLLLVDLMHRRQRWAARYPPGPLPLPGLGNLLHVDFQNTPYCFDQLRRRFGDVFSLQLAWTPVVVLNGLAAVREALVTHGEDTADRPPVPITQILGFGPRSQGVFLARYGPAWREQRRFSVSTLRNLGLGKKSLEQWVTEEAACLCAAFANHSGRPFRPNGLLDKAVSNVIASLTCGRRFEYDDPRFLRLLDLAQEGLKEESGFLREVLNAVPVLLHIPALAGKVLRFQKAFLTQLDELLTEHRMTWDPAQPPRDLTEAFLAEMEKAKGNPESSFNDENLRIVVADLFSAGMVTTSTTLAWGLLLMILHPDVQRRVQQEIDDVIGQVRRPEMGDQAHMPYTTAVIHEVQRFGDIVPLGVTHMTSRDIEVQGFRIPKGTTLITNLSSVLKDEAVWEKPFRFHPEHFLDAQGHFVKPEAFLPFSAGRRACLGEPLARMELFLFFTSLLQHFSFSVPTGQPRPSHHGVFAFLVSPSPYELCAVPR
Broadly, the AC50 is the concentration giving half of the maximal activity seen. Regarding `O=C(/C=C/c1ccc(Cl)cc1)NCCN1CCOCC1`, the AC50 result was “inactive”.

For the molecule `CCOC(=O)c1ccc(Cl)c(NC(=O)c2ccc(-c3ccccc3)cc2)c1`, the AC50 result is “inactive”.

Consider `COc1ccc(CNc2ncnc3ccc(-c4ccccc4C#N)cc23)c(OC)c1`, for which the AC50 entry is “inactive”.

In the case of `O=C1CCCCC(=O)c2ccccc2N1`, the AC50 entry is “inactive”.

For the molecule `COC(=O)N1CCC2(CC1)CN(C(=O)Nc1ccc(OC)cc1)C2`, the AC50 entry was “inactive”.

In the case of `CCc1cccc(NC(=O)CN(C)S(=O)(=O)c2cnc[nH]2)c1`, the AC50 result was “inactive”.

For `CS(=O)(=O)Nc1cccc(-c2nc(NCc3cccs3)c3ccccc3n2)c1`, the AC50 is 10 µM (active).

In the case of `CC(C)(Oc1ccc(-c2cccc3ccccc23)cc1)C(=O)O`, the activity, negative = inhibition was 11.3% [at 11.4 µM].

`COc1c(O)cc2c(c1O)[C@@H]1O[C@@H](CO)[C@@H](O)[C@@H](O)[C@@H]1OC2=O`: the AC50 entry was “inactive”.

Regarding `COc1ccc(/C=N/NC(=O)CCc2ccccc2)cc1O`, the AC50 entry is “inactive”.

Consider `O=C(CSCc1cccc(Cl)c1)NCc1ccc2c(c1)OCO2`, for which the AC50 is 1 µM (active).

For `COc1cc(OC)nc(NC(C)=O)n1`, the AC50 entry is “inactive”.

As for `COc1ccc(Cc2nnc(NC(=O)Cn3cnc4c3c(=O)n(C)c(=O)n4C)s2)cc1OC`, the AC50 result was “inactive”.

Consider `COc1ccc(OC)c2[nH]c(=O)c(CCNC(=O)COc3ccccc3)cc12`, for which the AC50 result was “inactive”.

For the molecule `CN1C(C(=O)Nc2ccccn2)=C(O)c2sccc2S1(=O)=O`, the activity, negative = inhibition is 13.5% [at 25.6 µM].

For the molecule `CS(=O)(=O)Nc1cccc(-c2nc(N3CCOCC3)c3ccccc3n2)c1`, the AC50 result was “inactive”.

As to `CCOC(=O)N/N=C1/C[C@@H](O)[C@@H](O)[C@@H]2[C@@H]3C(=O)N(CC)C(=O)[C@H]3CC[C@@H]12`, the activity, negative = inhibition was 7.29% [at 11.4 µM].

In the case of `CCCCNN`, the activity, negative = inhibition is -18.7% [at 11.4 µM].

Regarding `COCC(=O)N1CCC2(CCCN(C(=O)Nc3ccccc3)C2)CC1`, the AC50 entry was “inactive”.

On to `O=c1onc(-c2cccs2)n1Cc1ccccc1`, for which the AC50 is 11.2 µM (active).

For `COc1cccc(NC(=O)Cc2c(C(=O)O)[nH]c3ccccc23)c1`, the AC50 result is “inactive”.

For the molecule `C[N+]1(C)CCO[C@](O)(c2ccccc2)C1`, the activity, negative = inhibition was 0.284% [at 11.4 µM].

With `C/C(CCC(=O)OC[C@@H]1O[C@H](C#Cc2ccccc2)C=C[C@@H]1Oc1ccc(C)cc1)=N/O[C@@H](C)CN1CCCc2nc(C)c(C)cc21`, the AC50 is 3.16 µM (active).

Consider `CSc1nc(N)c2ncn([C@@H]3O[C@@H](COP(=O)(O)OP(=O)(O)O)[C@@H](O)[C@H]3O)c2n1`, for which the AC50 entry was “inactive”.

With `O=C(O)CCc1ccc(-c2ccccc2)[nH]1`, the activity, negative = inhibition was 3.02% [at 11.4 µM].

`Nc1nonc1-c1noc(CCCN2C(=O)c3ccccc3C2=O)n1`: the AC50 entry is “inactive”.

As to `C=CCSc1nc2ccccc2n1C(=O)/C=C/c1cc(OC)c(OC)c(OC)c1`, the AC50 entry is “inactive”.

Regarding `Cc1cc2cc3c(C)cc(=O)oc3c(C)c2o1`, the AC50 entry is “inactive”.

With `COc1cc(Cl)c(C)cc1NC(=O)CNC(=O)Cn1cnc2ccccc2c1=O`, the AC50 result is “inactive”.

As for `CC(=O)N(/N=C1\Sc2ccccc2C1=O)c1ccccc1`, the AC50 result is “inactive”.

`O=C(c1cccc(F)c1)N1CCC2(CCCN(Cc3nccs3)C2)CC1`: the AC50 result is “inactive”.

As for `O=C(c1ccc([N+](=O)[O-])cc1)n1nc(-c2ccccc2)nc1NCc1ccccc1`, the AC50 result was “inactive”.

In the case of `COc1nc(C)nc(Cl)c1NC1=NCCN1`, the AC50 entry was “inactive”.

Regarding `O=S(=O)(O)c1ccc(N=Nc2ccc3c(S(=O)(=O)O)cccc3c2O)c2ccccc12`, the activity, negative = inhibition was -18.7% [at 11.4 µM].

In the case of `O=C1C[C@@H](O)[C@@H](O)[C@H]2[C@@H]3C(=O)N(c4cccc(Oc5ccccc5)c4)C(=O)[C@@H]3CC[C@H]12`, the activity, negative = inhibition is -10.1% [at 11.4 µM] and -0.87% [at 11.4 µM].

For `O=C(c1ccncc1)N1CCC2(CCCN(Cc3ccncc3)C2)CC1`, the AC50 was 6.31 µM (active).

On to `C#CCCCO/N=C1/C[C@@H](O)[C@@H](O)[C@@H]2[C@@H]3C(=O)N(CC)C(=O)[C@H]3CC[C@H]12`, for which the activity, negative = inhibition was 14.7% [at 11.4 µM].

`CCC(=S)/C=C1\Sc2ccc3ccccc3c2N1CCCS(=O)(=O)O`: the AC50 result was “inactive”.

Turning to `CN(C)C(N)=NCCC[C@H](N)C(=O)O`, the AC50 result is “inactive”.

Take `N[C@H](C(=O)O)[C@H](OCc1ccccc1)C(=O)O`: the AC50 is 7.94 µM (active).

On to `Cc1cc(C)c(S(=O)(=O)N2CCCCC2)c(C)c1N(C)S(=O)(=O)c1ccccc1`, for which the AC50 entry is “inactive”.

Regarding `c1ccc2cc(Sc3ncnc4c3oc3ccccc34)ccc2c1`, the AC50 entry is “inactive”.

On to `Cc1ccn2c(NC(=O)c3ccccc3)c(-c3cccs3)nc2c1`, for which the AC50 entry was “inactive”.

On to `O=S(=O)(c1ccccc1S(=O)(=O)N1CCCCC1)N1CCCCC1`, for which the AC50 result is “inactive”.

Take `Cc1ccc(OC(=O)c2oc3ccc(F)cc3c2C)c(C)c1`: the AC50 result is “inactive”.

In the case of `CC(=O)NCCNc1nc(-c2ccc3c(c2)OCO3)nc2ccccc12`, the AC50 was 12.6 µM (active).

For `FC(F)(F)c1cnc(N2CCC(=NOCc3ccc(Cl)cc3)CC2)c(Cl)c1`, the AC50 entry was “inactive”.

In the case of `COc1ccccc1CNc1ncncc1-c1ccccc1C(F)(F)F`, the AC50 is 2 µM (active).

For `CCCCCCCCC[n+]1cccc2c3ccccc3ccc21`, the AC50 is 0.0708 µM (active).

Take `COC(=O)c1[nH]c2cc(OC)ccc2c1NC(=O)c1ccc2c(c1)OCO2`: the AC50 was 22.4 µM (active).

Take `Cc1cc(=O)oc2cc(O)c(CN(C)CC(=O)O)cc12`: the activity, negative = inhibition is -1.55% [at 11.4 µM].

With `CC(=O)O[C@@H](C)C[N+](C)(C)C`, the AC50 entry was “inactive”.

For the molecule `Cn1c(N)nc2c(nc(OCc3ccccc3)n2[C@@H]2O[C@H](CO)[C@@H](O)[C@@H]2O)c1=O`, the activity, negative = inhibition is 9.24% [at 11.4 µM].

Turning to `C[C@@H](C(=O)O)[C@@H]1C[C@@]1(C)[C@@H](NC(=O)OCc1ccccc1)c1ccccc1`, the AC50 entry was “inactive”.

On to `CC(=O)c1cn(CC(=O)Nc2c(C)cccc2C)c2ccccc12`, for which the AC50 is 7.94 µM (active).

For the molecule `C[C@@]1(C(NC(=O)c2cccs2)c2ccc(-c3ccccc3)cc2)C[C@H]1C1CCCCC1` (stereo partly specified), the AC50 entry was “inactive”.

On to `CN(C)C(=C(C#N)C#N)N1CCN(c2ccc(Cl)c(Cl)c2)CC1`, for which the half-maximal activity concentration (AC50) is 1.12 µM (active).

In the case of `C[C@@H]1CCC[C@H](C)N1NC(=O)c1ccc(Cl)c(S(N)(=O)=O)c1`, the AC50 result is “inactive”.

With `CCc1nc2c(c(SC)nn2-c2ccccc2)c(N)c1C(=O)OC`, the AC50 entry was “inactive”.

For `N/N=C1/c2ccccc2N[C@H]1OC(=O)Nc1ccccc1`, the AC50 was 3.16 µM (active).

In the case of `COc1ccc(CC(=O)N2CCN(c3ccc(C4=NNC(=O)CC4C)cc3)CC2)cc1` (stereo unspecified), the AC50 entry is “inactive”.

`O=C(c1cnccn1)N1CCC[C@@]2(CCN(c3ccncc3)C2)C1`: the AC50 result was “inactive”.

In the case of `Cc1nnc(N(C)C(=O)c2ccccn2)s1`, the AC50 result was “inactive”.

As for `CCN(CC)S(=O)(=O)c1ccc(NC(=O)COC(=O)c2ccc(Br)o2)cc1`, the concentration at half-maximal activity (AC50) was 3.16 µM (active).

Regarding `CC(/C=C1\N=C(SCc2ccccc2Cl)SC1=O)=C\c1ccccc1`, the AC50 entry is “inactive”.

On to `O=C(/C=C\c1ccc(O)c(O)c1)O[C@@H]1C[C@](O)(C(=O)O)C[C@@H](O)[C@@H]1O`, for which the AC50 entry is “inactive”.

With `CCC(CC)C(=O)Nc1c2c(nn1-c1ccc(OC)cc1)CS(=O)(=O)C2`, the AC50 entry was “inactive”.

Take `O=C(CO)N/N=C/c1ccccc1F`: the AC50 result was “inactive”.

As to `Cn1c(=O)c(-c2ccccc2)nc2cnc(Oc3ccccc3)nc21`, the AC50 entry is “inactive”.

In the case of `Cc1ccc(/C=C2\SC(=S)N(CCCC(=O)Nc3ccccn3)C2=O)cc1`, the AC50 result was “inactive”.

For `COC(=O)N1CCC2(CCN(C(=O)Nc3cccc(F)c3)CC2)CC1`, the AC50 is 10 µM (active).

As for `Cc1cc2nc(C3CCCN(C(=O)NCc4ccccc4)C3)[nH]c2cc1C` (stereo unspecified), the concentration at half-maximal activity (AC50) is 5.01 µM (active).

With `CCOc1cc(C)c(S(=O)(=O)Nc2ccc3cn[nH]c3c2)cc1C`, the AC50 is 0.631 µM (active).

Regarding `O=C(c1cccc(F)c1)N1CCC2(CC1)CCN(c1cccc(-c3ccccc3)c1)CC2`, the AC50 result is “inactive”.

For the molecule `Cc1ccccc1N1CCN(S(=O)(=O)C[C@@]23CC[C@H](C[C@H]2NC(=O)[C@@H](N)CCS(C)(=O)=O)C3(C)C)CC1`, the AC50 result is “inactive”.

As for `COc1cccc2cc(NC(=O)C3CCCCC3)c(=O)oc12`, the AC50 result is “inactive”.

Take `Cc1cc(OC(=O)c2ccc(Cl)cc2)cc(=O)n1C`: the AC50 entry is “inactive”.

Regarding `CCOC(=O)C1=C(C)NC(=O)N[C@@H]1c1coc2cc(C)cc(C)c2c1=O`, the activity, negative = inhibition was 0.866% [at 11.4 µM].

On to `N#Cc1ccccc1/C=N/Nc1nc(-c2ccccc2)c2cc(Cl)ccc2n1`, for which the AC50 is 0.178 µM (active).

Consider `CCOc1ccc(NC(=O)C(=O)NCC2CCCN2CC)cc1` (stereo unspecified), for which the AC50 entry was “inactive”.

For the molecule `COc1cccc(-c2cncnc2N(C)Cc2ccco2)c1`, the AC50 is 12.6 µM (active).

In the case of `Cc1cc(C)n(-c2ccc(C(=O)Nc3cc(C(F)(F)F)ccc3N3CCOCC3)cc2)n1`, the AC50 entry is “inactive”.

`O=C(c1cc(O)c(O)c([N+](=O)[O-])c1)c1ccccc1F`: the AC50 entry was “inactive”.

Consider `CCCCC(=O)NC(Nc1cc(C)ccn1)(C(=O)OCC)C(F)(F)F` (stereo unspecified), for which the AC50 entry is “inactive”.

Take `O=C(Nc1cc(C(F)(F)F)ccc1-n1cncn1)c1ccc(Br)cc1`: the AC50 result is “inactive”.

Take `CC1(C)CCCN(C(=O)c2coc(=O)c(Br)c2)C1`: the AC50 result was “inactive”.

Regarding `CCS(=O)(=O)c1ccc2c(c1)N(S(C)(=O)=O)CC(C(=O)NCCOC)O2` (stereo unspecified), the AC50 result was “inactive”.

As for `CN(C)c1ncc2nc(CCc3ccccc3)c(=O)n(CCC#N)c2n1`, the AC50 was 2.51 µM (active).

On to `CCOC(=O)CC1NC(=O)c2ccccc21` (stereo unspecified), for which the AC50 result was “inactive”.

On to `CS(=O)(=O)N1CCC[C@@]2(CCN(c3ccccc3)C2)C1`, for which the AC50 result is “inactive”.

`Cc1cccc(-n2ncc3c(Nc4c(C)n(C)n(-c5ccccc5)c4=O)ncnc32)c1`: the AC50 result is “inactive”.
